Bead autofluor – compound fluorescence in toxin protease inhibitor counterscreen; compound autofluorescence counterscreen, microsphere flow cytometry; active compounds read high; fluorescence intensity (no concentration beside the values); 360,000 tested, 3.1% active; AID 624483; in the data active = fluorescence intensity above about 16000; inconclusive = no clear call, values can overlap the other calls
BoNT F protease – inhibitors of Botulinum neurotoxin F light chain protease | 360,000 tested, 0.22% active | inhibition, % at 10 µM | Multiplex microsphere protease cleavage assay, flow cytometry; in the data active = inhibition above about 35%, passing the limit was not always enough; inconclusive = no clear call, values can overlap the other calls; note: plate controls were buffer without enzyme for full effect and enzyme alone for no effect
BoNT A protease – inhibitors of Botulinum neurotoxin A light chain protease. multiplex microsphere protease substrate cleavage, flow cytometry. inhibition, % at 10 µM. 360,000 tested, 0.17% active; note: plate controls were buffer without enzyme for full effect and enzyme alone for no effect
Anthrax LF prot – inhibitors of Bacillus anthracis lethal factor protease; P15917; multiplex microsphere protease cleavage assay, LF; inhibition, % at 10 µM; 360,000 tested, 0.12% active; note: plate controls were buffer without enzyme for full effect and enzyme alone for no effect
Target sequence (P15917 whole entry, looked up): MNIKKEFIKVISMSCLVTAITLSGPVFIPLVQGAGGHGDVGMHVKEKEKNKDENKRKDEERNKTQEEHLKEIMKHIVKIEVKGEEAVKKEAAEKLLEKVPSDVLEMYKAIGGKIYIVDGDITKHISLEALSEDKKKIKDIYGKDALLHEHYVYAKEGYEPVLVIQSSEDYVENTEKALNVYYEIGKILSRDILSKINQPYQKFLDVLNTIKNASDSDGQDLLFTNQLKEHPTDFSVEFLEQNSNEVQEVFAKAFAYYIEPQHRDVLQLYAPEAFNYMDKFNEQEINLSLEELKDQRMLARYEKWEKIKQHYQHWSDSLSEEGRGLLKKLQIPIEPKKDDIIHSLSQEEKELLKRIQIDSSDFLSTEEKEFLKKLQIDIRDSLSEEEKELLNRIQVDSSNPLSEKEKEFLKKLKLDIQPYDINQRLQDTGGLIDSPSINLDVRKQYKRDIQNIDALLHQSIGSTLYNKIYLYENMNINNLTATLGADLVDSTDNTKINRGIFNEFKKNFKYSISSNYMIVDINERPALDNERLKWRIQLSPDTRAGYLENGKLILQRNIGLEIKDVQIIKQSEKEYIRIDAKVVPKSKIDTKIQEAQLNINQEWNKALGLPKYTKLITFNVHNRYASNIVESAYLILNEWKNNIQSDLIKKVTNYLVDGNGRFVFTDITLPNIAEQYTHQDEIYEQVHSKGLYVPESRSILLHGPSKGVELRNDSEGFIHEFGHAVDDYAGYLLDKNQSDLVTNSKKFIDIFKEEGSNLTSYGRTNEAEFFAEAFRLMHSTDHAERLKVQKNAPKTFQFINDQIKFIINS
* marks the source's active call; other numbers are inactive results; ? = inconclusive; ! = not confirmed by another sample. The list is not random: actives were taken first. Their share in the collection is about 3.5%. Cut-off read from the data, not from the text of the source, unless noted: active = inhibition above about 30%; inconclusive = no clear call, values can overlap the other calls; inactive = below that.

SMILES	Bead autofluor	BoNT F protease	BoNT A protease	Anthrax LF prot
O=C(Nc1ccc(CN2CCOCC2)cc1)c1cccs1	22111*	2	1	-3
CCCCc1[nH]c(=O)c(C#N)c2c1CCCC2	9802	3	0	-1
COc1ccc(-c2cc(N)n(S(=O)(=O)c3c(F)c(F)c(F)c(F)c3F)n2)cc1OC	16388*	-1	?	0
COc1cc(Nc2nc3c(N)cc(C(F)(F)F)cc3nc2-c2ccccc2)cc(OC)c1OC	4056	-7	1	-9
COc1ccc(Cc2nc3ccc(C(=O)NCC(C)(C)OC)cc3o2)cc1	4051	-11	4	2
CC(=O)N1CCN(c2ccccc2NC(=O)c2ccco2)CC1	5729	2	2	0
COc1ccc(CCC(=O)Nc2nccs2)cc1OC	3625	-8	1	2
CC(=O)Nc1ccc(NC(=O)CSc2nnc(CNc3ccc(F)cc3)n2CC2CCCO2)cc1 (stereo not drawn)	4075	3	0	6
CCOCC(=O)Nc1c(C(=O)Nc2ccc(OC)cc2OC)oc2ccccc12	24944*	-1	?	-1
CCC1(CC)C(=O)NC(=O)NC1=Nc1cccc(OC)c1	4728	22	0	3
CC(C)C(C(=O)Nc1ccc2c(c1)OCO2)N1C(=O)c2ccccc2C1=O (stereo not drawn)	20817*	0	?	-2
Cc1cccc(CN2CCN(CC(=O)O)C2=O)c1	19589*	-2	-1	-2
CCCCCC(=O)N1CCN(CCN=CC2=C(O)CC(c3cccs3)CC2=O)CC1 (stereo not drawn)	19021*!	-2	0	-3
CCc1ccc(-c2nc(CN3CCC(C(=O)NCc4ccccc4OC)CC3)c(C)o2)cc1	25156*	-2	?	1
CN(C)C/C=C(/c1ccc(Br)cc1)c1cccnc1	5367	-6	0	2
Cn1c(=O)oc2cc(S(=O)(=O)Nc3ccc4c(c3)OCCO4)ccc21	21945*	-8	?	0
Cc1ccc(-c2nc3cc(NC(=O)C(C)C)ccc3o2)cc1C	24088*	-2	0	0
CNS(=O)(=O)c1cccc(C(=O)OCC(=O)Nc2nc(OC)cc(OC)n2)c1	8512	5	-2	0
O=S(=O)(Nc1cc(Cl)ccn1)c1ccc(Cl)cc1	17683*	-6	-4	-2
N#CC1=C(N)Oc2c(c(=O)oc3ccccc23)C1c1ccncc1 (stereo not drawn)	5900	-3	0	-4
CC1(C)CC(NC(=O)C23CCC(C)(C(=O)C2)C3(C)C)CC(C)(C)N1 (stereo not drawn)	21112*	4	4	2
COc1ccc(N(C(=O)c2ccco2)S(=O)(=O)c2cc(Cl)c(Cl)cc2Cl)cc1	23813*	-6	-1	-6
O=C1NC(=O)C2(Cc3ccccc3N3CCCC32)C(=O)N1Cc1ccccc1 (stereo not drawn)	19390*	3	?	-3
S=C(NCc1cccs1)Nc1cccc(Cl)c1	18567*	-14	-11	-6
Cc1ccc(C(=O)n2cnnc2N)cc1	21599*	-6	?	0
SMILES	Bead autofluor	BoNT F protease	BoNT A protease	Anthrax LF prot
CCCn1c(-c2cccnc2Cl)nc2cc(Cl)c(Cl)cc21	21449*	-1	-1	0
O=C(CSc1nc(C2CC2)nc2ccccc12)N1CCCCC1	5466	2	0	0
CC(C)c1ccc(NC(=O)COc2ccc(S(=O)(=O)N3CCOCC3)cc2)cc1	3683	-3	0	0
CCOC(=O)C1(C)CCCN(C(=O)c2snnc2C)C1 (stereo not drawn)	3708	5	0	3
O=C(Cn1nc(C(=O)O)c2ccccc2c1=O)Nc1ccccc1C(F)(F)F	3506	1	-2	8
c1ccc(CNn2nnnc2-c2ccccc2)cc1	19323*	0	1	1
CN(C)N1C(N)=C(C#N)C(c2ccc(Br)cc2)C2=C1CC(C)(C)CC2=O (stereo not drawn)	3809	-25	0	8
CC(C(=O)N1CCN(c2ccc(Cl)cc2)CC1)c1ncc(C(F)(F)F)cc1Cl (stereo not drawn)	16547*	-1	-1	-3
Cc1cccc(N(C(=O)CS(=O)CC(=O)Nc2ccc3c(c2)OCO3)C(C)C(=O)NC2CCCC2)c1C (stereo not drawn)	4363	-5	-1	-8
CCN1CCN(c2ccc(NC(=O)c3ccco3)cc2)CC1	6242	-6	0	0
c1ccc(CCNc2c3c(nc4ncnn24)CCC3)cc1	22631*	0	2	-7
COc1ccccc1C(CNC(=O)c1ccc(OCc2c(C)noc2C)cc1)N1CCCC1 (stereo not drawn)	15575	-4	-6	-3
CCCCCCOC(=O)C(C#N)c1nc2ccccc2nc1N1CCN(C)CC1 (stereo not drawn)	8819	2	4	25
C=CCn1c(O)c(C(CC)=NC2CC2)c(=O)[nH]c1=O	16830*	0	-1	0
CCN(C(=O)COc1cc(=O)n(CC)c2ccccc12)c1cc(Cl)ccc1OC	6085	-7	-1	4
O=C1NC(=O)[C@]2(Cc3ccccc3N3CCN(c4ccccc4)CC32)C(=O)N1c1ccccc1 (stereo partly drawn)	24028*	-5	-2	-3
Cc1ccc(OCC(=O)N2CCCCC2)c(Br)c1	17161*	-2	-4	-2
CCOc1ccccc1NC(=O)c1cnccn1	4300	-2	-1	-2
O=C(Nc1ccnn1C1CCN(C/C=C/c2ccccc2)CC1)c1ccccc1Cl	56855*	-411	-240	-56
O=C(Nc1cccc(C(=O)O)c1)/C(=C/c1ccc([N+](=O)[O-])cc1)NC(=O)c1ccccc1	3157	-5	-2	-2
CCOc1ccc(-c2csc(NC(=O)C3CCCO3)n2)cc1 (stereo not drawn)	21480*	-3	-2	-1
Cc1c(/C=C2\NC(=O)NC2=O)c2ccccc2n1C	3936	-19	-3	-4
CCCC1=C(C(=O)OCC)C2(C(=O)Nc3ccc(C)cc32)C(C#N)=C(N)O1 (stereo not drawn)	20310*	1	?	2
COc1ccc(CCNC(=O)CSc2nnc(CNC(=O)c3c(F)cccc3Cl)o2)cc1OC	5648	-1	1	1
CC1(C2CCCC2)NC(=O)NC1=O (stereo not drawn)	2944	-4	0	-3
SMILES	Bead autofluor	BoNT F protease	BoNT A protease	Anthrax LF prot
CCC1CCCCN1C(=O)c1cc(-c2ccc(Cl)c(Cl)c2)on1 (stereo not drawn)	25388*	-7	?	-4
Cc1ccc(OCC(=O)Nc2nnc(C3CCCO3)s2)c(Br)c1 (stereo not drawn)	3791	-4	0	1
N#Cc1nc(COc2ccc(F)cc2)oc1N1CCC(Cc2ccccc2)CC1	16803*	-3	-1	-5
NC(=O)C1CCN(C(=O)CCC(=O)c2ccc(F)cc2)CC1	3761	18	-2	15
Cc1nc(Cl)c(C#N)cc1-c1ccccc1	19692*	-2	0	2
Cc1ccc(OCc2nnc(SCC(=O)Nc3ccc4c(c3)OCO4)n2C)cc1	26293*	-14	-8	-6

Compound activity: PubChem, NMMLSC
